Measurements published in the supplement of paper PMC12282887.
± gives the standard deviation of the averaged measurements.

Assays:
Test in all cases: promoter activity interaction Z-score (Lux/OD deviation from empty-vector control); higher = stronger promoter induction by the compound
[1] = system: E. coli BW25113 acrABp lux reporter
Summary of the method: (§1)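 E. coli BW25113 (wild type or marA, soxS or rob deletion) carrying low-copy luxCDABE promoter reporters grew in 40 µl LB Lennox in 384-well plates at 37°C. Each compound was tested at four 1:2 dilutions in biological duplicates. OD600 and luminescence were read every 30 min for 12 h. Areas were taken over 0–8 h (wild type) or 1–9 h (mutants), and wells below 10% of median growth area were removed. The score is the Z-transformed residual of growth-normalised luminescence fitted against the empty-vector control.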

[2] = system: E. coli BW25113 micFp lux reporter
Summary of the method: as §1

[3] = system: E. coli BW25113 ompFp lux reporter
Summary of the method: as §1

[4] = system: E. coli BW25113 robp lux reporter
Summary of the method: as §1

[5] = system: E. coli BW25113 soxSp lux reporter
Summary of the method: as §1

[6] = system: E. coli BW25113 tolCp lux reporter
Summary of the method: as §1

[7] = 2.4 µg/ml, genetic background: wild type
[8] = 2.4 µg/ml, genetic background: ΔmarA
[9] = 2.4 µg/ml, genetic background: Δrob
[10] = 2.4 µg/ml, genetic background: ΔsoxS
[11] = 4.8 µg/ml, genetic background: wild type
[12] = 4.8 µg/ml, genetic background: ΔmarA
[13] = 4.8 µg/ml, genetic background: Δrob
[14] = 4.8 µg/ml, genetic background: ΔsoxS
[15] = 9.5 µg/ml, genetic background: wild type
[16] = 9.5 µg/ml, genetic background: ΔmarA
[17] = 9.5 µg/ml, genetic background: Δrob
[18] = 9.5 µg/ml, genetic background: ΔsoxS
[19] = 19 µg/ml, genetic background: wild type
[20] = 19 µg/ml, genetic background: ΔmarA
[21] = 19 µg/ml, genetic background: Δrob
[22] = 19 µg/ml, genetic background: ΔsoxS

CO[C@@H]1[C@@H](OC(N)=O)[C@@H](O)[C@H](Oc2ccc3c(O)c(NC(=O)c4ccc(O)c(CC=C(C)C)c4)c(=O)oc3c2C)OC1(C)C [Novobiocin]
promoter activity interaction Z-score [1, 7]: 0.244 ± 0.011
promoter activity interaction Z-score [1, 8]: -0.347 ± 1.3
promoter activity interaction Z-score [1, 9]: 0.848 ± 0.4
promoter activity interaction Z-score [1, 10]: 0.546 ± 0.036
promoter activity interaction Z-score [1, 11]: 0.442 ± 0.43
promoter activity interaction Z-score [1, 12]: 0.136 ± 0.95
promoter activity interaction Z-score [1, 13]: 1.49 ± 0.32
promoter activity interaction Z-score [1, 14]: 0.39 ± 0.16
promoter activity interaction Z-score [1, 15]: 0.927 ± 0.17
promoter activity interaction Z-score [1, 16]: -0.164 ± 0.91
promoter activity interaction Z-score [1, 17]: 1.06 ± 0.42
promoter activity interaction Z-score [1, 18]: 1.16 ± 0.38
promoter activity interaction Z-score [1, 19]: 2.99 ± 1.6
promoter activity interaction Z-score [1, 20]: 0.0115
promoter activity interaction Z-score [1, 21]: 10.3 ± 1.3
promoter activity interaction Z-score [1, 22]: 4.62 ± 1.6
promoter activity interaction Z-score [2, 7]: -0.408 ± 0.09
promoter activity interaction Z-score [2, 8]: 0.0296 ± 0.17
promoter activity interaction Z-score [2, 9]: 0.145 ± 0.073
promoter activity interaction Z-score [2, 10]: -0.147 ± 0.056
promoter activity interaction Z-score [2, 11]: 0.134 ± 0.14
promoter activity interaction Z-score [2, 12]: 0.213 ± 0.017
promoter activity interaction Z-score [2, 13]: 0.0635 ± 0.05
promoter activity interaction Z-score [2, 14]: -0.119 ± 0.12
promoter activity interaction Z-score [2, 15]: 0.284 ± 0.49
promoter activity interaction Z-score [2, 16]: 0.421 ± 0.17
promoter activity interaction Z-score [2, 17]: 0.245 ± 0.24
promoter activity interaction Z-score [2, 18]: 0.14 ± 0.16
promoter activity interaction Z-score [2, 19]: 1.5406 ± 0.00073
promoter activity interaction Z-score [2, 20]: 0.113 ± 0.18
promoter activity interaction Z-score [2, 21]: -0.174 ± 0.2
promoter activity interaction Z-score [2, 22]: 1.4 ± 0.62
promoter activity interaction Z-score [3, 7]: 0.0673 ± 0.21
promoter activity interaction Z-score [3, 8]: -0.291 ± 0.042
promoter activity interaction Z-score [3, 9]: 0.21 ± 0.083
promoter activity interaction Z-score [3, 10]: -0.226 ± 0.19
promoter activity interaction Z-score [3, 11]: 0.318 ± 0.29
promoter activity interaction Z-score [3, 12]: -0.339 ± 0.52
promoter activity interaction Z-score [3, 13]: 0.165 ± 0.0019
promoter activity interaction Z-score [3, 14]: 0.0876 ± 0.53
promoter activity interaction Z-score [3, 15]: -0.446 ± 0.54
promoter activity interaction Z-score [3, 16]: -1.53 ± 0.12
promoter activity interaction Z-score [3, 17]: -1.13 ± 0.89
promoter activity interaction Z-score [3, 18]: -0.424 ± 0.61
promoter activity interaction Z-score [3, 19]: -1.63 ± 0.2
promoter activity interaction Z-score [3, 20]: -1.87 ± 0.17
promoter activity interaction Z-score [3, 21]: -2.05 ± 0.56
promoter activity interaction Z-score [3, 22]: -1.87 ± 0.47
promoter activity interaction Z-score [4, 7]: 0.51 ± 0.35
promoter activity interaction Z-score [4, 8]: 0.679 ± 0.23
promoter activity interaction Z-score [4, 9]: 1.25 ± 0.25
promoter activity interaction Z-score [4, 10]: 0.985 ± 1.4
promoter activity interaction Z-score [4, 11]: 1.19 ± 0.16
promoter activity interaction Z-score [4, 12]: 1.57 ± 0.17
promoter activity interaction Z-score [4, 13]: 1.21 ± 0.23
promoter activity interaction Z-score [4, 14]: 1.76 ± 1.1
promoter activity interaction Z-score [4, 15]: 0.92 ± 0.12
promoter activity interaction Z-score [4, 16]: 1.41 ± 0.34
promoter activity interaction Z-score [4, 17]: 1.08 ± 0.13
promoter activity interaction Z-score [4, 18]: 1.88 ± 0.47
promoter activity interaction Z-score [4, 19]: 2.49 ± 0.18
promoter activity interaction Z-score [4, 20]: 2.71 ± 1.5
promoter activity interaction Z-score [4, 21]: 2.7 ± 1.2
promoter activity interaction Z-score [4, 22]: 2.56 ± 1.5
promoter activity interaction Z-score [5, 7]: -0.136 ± 0.025
promoter activity interaction Z-score [5, 8]: -0.0396 ± 0.014
promoter activity interaction Z-score [5, 9]: 0.132 ± 0.012
promoter activity interaction Z-score [5, 10]: -0.0347 ± 0.41
promoter activity interaction Z-score [5, 11]: 0.0479 ± 0.082
promoter activity interaction Z-score [5, 12]: -0.0499 ± 0.0013
promoter activity interaction Z-score [5, 13]: 0.0442 ± 0.016
promoter activity interaction Z-score [5, 14]: 0.0803 ± 0.2
promoter activity interaction Z-score [5, 15]: -0.193 ± 0.16
promoter activity interaction Z-score [5, 16]: -0.125 ± 0.18
promoter activity interaction Z-score [5, 17]: 0.00176 ± 0.065
promoter activity interaction Z-score [5, 18]: 0.0899 ± 0.22
promoter activity interaction Z-score [5, 19]: -0.00867 ± 0.13
promoter activity interaction Z-score [5, 20]: -0.000878 ± 0.32
promoter activity interaction Z-score [5, 21]: -0.0162 ± 0.056
promoter activity interaction Z-score [5, 22]: 0.304 ± 0.35
promoter activity interaction Z-score [6, 7]: 0.183 ± 0.43
promoter activity interaction Z-score [6, 8]: 0.192 ± 0.74
promoter activity interaction Z-score [6, 9]: 0.95 ± 0.16
promoter activity interaction Z-score [6, 10]: -0.793 ± 0.74
promoter activity interaction Z-score [6, 11]: 0.878 ± 0.85
promoter activity interaction Z-score [6, 12]: 1.47 ± 0.72
promoter activity interaction Z-score [6, 13]: 0.512 ± 0.0012
promoter activity interaction Z-score [6, 14]: 0.453 ± 0.65
promoter activity interaction Z-score [6, 15]: 0.713 ± 0.2
promoter activity interaction Z-score [6, 16]: 1.93 ± 0.4
promoter activity interaction Z-score [6, 17]: 1.26 ± 0.14
promoter activity interaction Z-score [6, 18]: 0.497 ± 0.4
promoter activity interaction Z-score [6, 19]: 1.73 ± 1.4
promoter activity interaction Z-score [6, 20]: 0.8 ± 2.4
promoter activity interaction Z-score [6, 21]: 2.44 ± 0.49
promoter activity interaction Z-score [6, 22]: 2 ± 0.17
